For test [1], the target named is Paired box protein Pax-6 (Homo sapiens) (UniProt P26367). Nature of the test: ATG_Pax6_CIS: Attagene CIS-FACTORIAL HepG2 Assay for human Paired Box 6 (PAX6) (AID 2282956). As to conditions: HepG2 CIS-FACTORIAL PAX6 reporter transcription, RNA readout; actives raise or lower the signal. A digest of the protocol:
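Readout: reporter transcript fluorescence after RT-PCR and capillary electrophoresis. Cells: HepG2, transiently transfected with cis-regulated MRTUs. Exposure 24 h. Gain or loss of signal fitted bidirectionally relative to DMSO.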

A short description of test [2]: ATG_PXRE_CIS: Attagene CIS-FACTORIAL HepG2 Assay for human Pregnane X Receptor Element (PXRE) (AID 2282957). As to conditions: HepG2 Attagene CIS-FACTORIAL PXRE reporter, mRNA; actives raise or lower the signal. The procedure, abridged: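 After a 24 h chemical incubation, total RNA from transfected HepG2 cells was reverse-transcribed and reporter cDNA amplified, FAM-labeled, HpaI-digested and sized by capillary electrophoresis. DMSO served as baseline for bidirectional curve fitting.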

The nature of test [3]: ATG_PPRE_CIS: Attagene CIS-FACTORIAL HepG2 Assay for human Peroxisome Proliferator-activated Response Element (PPRE) (AID 2282958). As to conditions: HepG2 PPRE cis-element reporter, Attagene transcription factor profiling; actives raise or lower the signal. The procedure, abridged:
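Read-out: fluorescent reporter mRNA fragments resolved by capillary electrophoresis after RT-PCR. HepG2 cells carried transiently transfected PPRE-driven cis reporter constructs and were dosed for 24 h; gain or loss of signal fitted relative to DMSO.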

Test [4] is described as follows: ATG_RORE_CIS: Attagene CIS-FACTORIAL HepG2 Assay for human RAR-related Orphan Receptor Element (RORE) (AID 2282959). As to conditions: HepG2 Attagene cis-factorial RORE reporter, mRNA; actives raise or lower the signal. A digest of the protocol:
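Readout: fluorescent reporter mRNA by RT-PCR plus capillary electrophoresis, 24 h after dosing transfected HepG2 cells. Endogenous transcription factor activity on a cis promoter element is measured. Gain or loss of signal fitted against DMSO.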

Test [5] can be described thus: ATG_Sox_CIS: Attagene CIS-FACTORIAL HepG2 Assay for human SRY-box transcription factor (SOX) (AID 2282960). As to conditions: HepG2 Attagene cis-factorial SOX reporter, mRNA; actives raise or lower the signal. The procedure, abridged:
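Read-out: fluorescent RT-PCR products of SOX1-linked reporter transcripts resolved by capillary electrophoresis, fitted bidirectionally against DMSO. Transiently transfected HepG2 cells, 24 h after chemical exposure, endogenous transcription factor activity.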

For test [6], the target named is Transcription factor Sp1 (Homo sapiens) (UniProt P08047). Nature of the test: ATG_Sp1_CIS: Attagene CIS-FACTORIAL HepG2 Assay for human Specificity Protein 1 (Sp1) (AID 2282961). As to conditions: HepG2 Sp1 cis-reporter transcription, actives raise or lower the signal. A digest of the protocol:
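Read-out: fluorescence of 6-FAM-labeled, HpaI-digested RT-PCR products separated by capillary electrophoresis. HepG2 cells carried transfected cis-element reporter units and were exposed to chemicals for 24 h; gain or loss of signal fitted relative to DMSO.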

The nature of test [7]: ATG_SREBP_CIS: Attagene CIS-FACTORIAL HepG2 Assay for human Sterol Regulatory Element Binding (SREBP) (AID 2282962). As to conditions: HepG2 Attagene cis-factorial SREBP reporter, mRNA; actives raise or lower the signal. The procedure, abridged: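 Readout: fluorescent reporter-transcript peaks resolved by capillary electrophoresis after RT-PCR. Cells were human HepG2 carrying transfected cis-promoter reporter constructs, dosed for 24 h. Gain or loss of signal was fitted against DMSO controls.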

Test [8] addresses Signal transducer and activator of transcription 3 (Homo sapiens) (UniProt P40763). Nature of the test: ATG_STAT3_CIS: Attagene CIS-FACTORIAL HepG2 Assay for human Signal Transducer and Activator of Transcription 3 (STAT3) (AID 2282963). As to conditions: HepG2, Attagene cis-factorial STAT3 reporter transcription; actives raise or lower the signal. The procedure, abridged: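 Cis-factorial format: endogenous transcription factors in HepG2 drive transfected reporter units. After 24 h treatment, reporter RNA was reverse-transcribed, amplified, FAM-labelled and HpaI-digested before CE analysis; activity scored in both directions against DMSO.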

A short description of test [9]: ATG_TA_CIS: Attagene CIS-FACTORIAL HepG2 Assay for human TA Basal Promoter (AID 2282964). As to conditions: HepG2 Attagene CIS-factorial TA basal promoter reporter; actives raise or lower the signal. A digest of the protocol: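 Steps: transfect HepG2 with MRTUs; dose 24 h; isolate RNA, DNase-treat, reverse-transcribe; PCR and FAM-label reporter cDNA; digest with HpaI 2h at 37 C; run capillary electrophoresis. Activity fitted both directions against DMSO.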

The nature of test [10]: ATG_TCF_b_cat_CIS: Attagene CIS-FACTORIAL HepG2 Assay for human T-Cell-Factor with beta-catenin (TCF/b-cat) (AID 2282965). As to conditions: HepG2 TCF/beta-catenin cis-reporter transcription, actives raise or lower the signal. A digest of the protocol:
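Measured: reporter mRNA in HepG2 transiently transfected with cis-promoter reporter units, 24 h after chemical addition. Fitting was bidirectional, DMSO as negative control.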

Test [11] in a line: ATG_TAL_CIS: Attagene CIS-FACTORIAL HepG2 Assay for human TAL Basal Promoter (AID 2282966).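 Also: background control endpoint measuring basal TAL promoter reporter mRNA not a specific factor.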 As to conditions: HepG2 Attagene cis-factorial TAL promoter reporter; actives raise or lower the signal. A digest of the protocol: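 Basal-promoter background-control endpoint from a multiplexed HepG2 reporter panel. Cells were exposed 24 h, then reporter mRNA was read by RT-PCR/CE fluorescence and fitted in both directions relative to DMSO.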

A short description of test [12]: ATG_TGFb_CIS: Attagene CIS-FACTORIAL HepG2 Assay for human Transforming Growth Factor (TGF) (AID 2282967). As to conditions: HepG2 Attagene CIS TGFb reporter, mRNA transcription; actives raise or lower the signal. The procedure, abridged:
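Cells were dosed for 24 hours, after which total RNA was reverse-transcribed and reporter sequences amplified, labeled and sized by capillary electrophoresis. Activity was fitted in both directions against DMSO.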

A short description of test [13]: ATG_VDRE_CIS: Attagene CIS-FACTORIAL HepG2 Assay for human Vitamin D Receptor Element (VDRE) (AID 2282968). As to conditions: HepG2 VDRE cis-reporter transcription, actives raise or lower the signal. The procedure, abridged: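 Measures endogenous factor activity through cis-element-driven reporter transcripts in transiently transfected HepG2. Cells are treated 24 h; reporter mRNA is quantified by RT-PCR and capillary electrophoresis; fitting is bidirectional.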

The target in test [14] is Estrogen receptor (Homo sapiens) (UniProt P03372). Nature of the test: ATG_ERa_TRANS: Attagene TRANS-FACTORIAL HepG2 Assay for human Estrogen Receptor alpha (ERa) (AID 2282970; active = hit-call score of the fitted dose curve at least 0.9, where 1 is the maximum). As to conditions: HepG2 Attagene TRANS ERa GAL4 reporter, mRNA. A digest of the protocol: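 Gal4-fusion ERa transactivation, measured as reporter transcript level in transiently transfected HepG2 cells. Exposure 24 h; RT-PCR plus capillary electrophoresis with fluorescence detection.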
Chain of Estrogen receptor (Homo sapiens) (P03372 whole entry, looked up, the tested form may be a part): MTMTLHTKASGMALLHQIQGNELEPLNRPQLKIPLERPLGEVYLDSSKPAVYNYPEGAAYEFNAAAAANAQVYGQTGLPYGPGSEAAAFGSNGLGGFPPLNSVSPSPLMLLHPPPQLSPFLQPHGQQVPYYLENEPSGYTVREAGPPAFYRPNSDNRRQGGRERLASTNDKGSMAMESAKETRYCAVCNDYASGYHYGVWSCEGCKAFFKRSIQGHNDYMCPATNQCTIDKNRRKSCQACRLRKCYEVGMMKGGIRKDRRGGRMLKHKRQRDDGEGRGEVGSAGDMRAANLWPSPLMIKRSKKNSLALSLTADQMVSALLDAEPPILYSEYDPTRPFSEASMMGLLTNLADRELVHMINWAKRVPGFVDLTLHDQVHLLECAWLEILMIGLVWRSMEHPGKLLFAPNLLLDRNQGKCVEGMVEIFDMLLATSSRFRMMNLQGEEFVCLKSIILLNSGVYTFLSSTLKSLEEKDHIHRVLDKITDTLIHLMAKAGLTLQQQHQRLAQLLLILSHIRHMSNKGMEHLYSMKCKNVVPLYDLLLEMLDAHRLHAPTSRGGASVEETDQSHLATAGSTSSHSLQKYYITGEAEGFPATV

The target of test [15] is X-box-binding protein 1 (Homo sapiens) (UniProt P17861). Nature of the test: ATG_Xbp1_CIS: Attagene CIS-FACTORIAL HepG2 Assay for human X-box Binding Protein 1 (XBP1) (AID 2282972). As to conditions: HepG2 XBP1 cis-element reporter, Attagene multiplex; actives raise or lower the signal. The procedure, abridged:
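Read-out: fluorescent reporter mRNA fragments resolved by capillary electrophoresis after RT-PCR. Human HepG2 liver cells carried transfected cis-promoter reporter units and were exposed to chemicals for 24 hours. Gain or loss of signal fitted relative to DMSO baseline.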

Test [16] in a line: ATG_M_19_TRANS: Attagene TRANS-FACTORIAL HepG2 Assay for M19 Transcription Factor (Internal Marker) (AID 2282974; active = hit-call score of the fitted dose curve at least 0.9, where 1 is the maximum). As to conditions: HepG2 Attagene TRANS-FACTORIAL M19 internal marker reporter. The procedure, abridged: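 24 h chemical exposure of transiently transfected HepG2 (MRTU library). RNA → oligo(dT) RT → PCR → 6-FAM labelling → HpaI cut → CE fluorescence. Positive-direction fit vs DMSO baseline; background internal-marker readout.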

Test [17] in a line: ATG_GAL4_TRANS: Attagene TRANS-FACTORIAL HepG2 Assay for GAL4 (Internal Marker) (AID 2282976; active = hit-call score of the fitted dose curve at least 0.9, where 1 is the maximum). As to conditions: HepG2 Attagene TRANS GAL4 internal marker reporter. A digest of the protocol:
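Background-control readout: GAL4-UAS reporter transcript in transiently transfected HepG2 cells after 24 h compound exposure. Measured by RT-PCR, 6-FAM primer extension, HpaI digest and capillary electrophoresis; gain-of-signal fit versus DMSO.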

Test [18] concerns the target Nuclear receptor subfamily 1 group I member 3 (Homo sapiens) (UniProt Q14994). Nature of the test: ATG_CAR_TRANS: Attagene TRANS-FACTORIAL HepG2 Assay for human Constitutive Androstane Receptor (CAR) (AID 2282969; active = hit-call score of the fitted dose curve at least 0.9, where 1 is the maximum;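 also: activators raise reporter mRNA above DMSO so AC50 marks induction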). As to conditions: HepG2 Attagene TRANS-FACTORIAL CAR reporter. The procedure, abridged: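 Signal is reporter mRNA induction relative to DMSO, measured 24 h after dosing by RT-PCR with fluorescent primer extension and capillary electrophoresis. Human HepG2 liver cells carried transiently transfected chimeric NR-Gal4/GAL4-UAS reporter constructs.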

In test [19] the target is Steroid hormone receptor ERR1 (Homo sapiens) (UniProt P11474). Nature of the test: ATG_ERRa_TRANS: Attagene TRANS-FACTORIAL HepG2 Assay for human Estrogen-Related Receptor alpha (ERRa) (AID 2282971; active = hit-call score of the fitted dose curve at least 0.9, where 1 is the maximum). As to conditions: HepG2 Attagene TRANS reporter, ERRa transactivation. The procedure, abridged:
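HepG2 cells transiently transfected with GAL4-UAS reporter units and chimeric NR-Gal4 constructs; after 24 hour compound incubation, reporter mRNA quantified by RT-PCR, fluorescent labelling and capillary electrophoresis, gain of signal versus DMSO.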

Values joined by “and” are separate entries in the source; they are usually repeats but may differ in a detail not shown here. Equal values may be shown once. Results filed as inconclusive are left out. Some structures have more than one record in an assay (separate samples or runs), and their calls can disagree. Active and inactive are the calls of the source. The calls were made as follows, unless noted: active = hit-call score of the fitted dose curve at least 0.9, where 1 is the maximum; inactive = score below 0.9.

Consider six compounds from PubChem BioAssay (EPA / NIEHS).

Chain of X-box-binding protein 1 (Homo sapiens) (P17861 whole entry, looked up, the tested form may be a part): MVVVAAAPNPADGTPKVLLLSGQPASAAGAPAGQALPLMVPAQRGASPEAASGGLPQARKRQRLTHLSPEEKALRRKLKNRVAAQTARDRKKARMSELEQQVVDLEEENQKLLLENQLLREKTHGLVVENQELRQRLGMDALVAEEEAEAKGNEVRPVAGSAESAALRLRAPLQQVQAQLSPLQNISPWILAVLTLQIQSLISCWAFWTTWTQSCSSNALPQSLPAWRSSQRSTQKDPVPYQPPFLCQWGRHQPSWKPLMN
Chain of Signal transducer and activator of transcription 3 (Homo sapiens) (P40763 whole entry, looked up): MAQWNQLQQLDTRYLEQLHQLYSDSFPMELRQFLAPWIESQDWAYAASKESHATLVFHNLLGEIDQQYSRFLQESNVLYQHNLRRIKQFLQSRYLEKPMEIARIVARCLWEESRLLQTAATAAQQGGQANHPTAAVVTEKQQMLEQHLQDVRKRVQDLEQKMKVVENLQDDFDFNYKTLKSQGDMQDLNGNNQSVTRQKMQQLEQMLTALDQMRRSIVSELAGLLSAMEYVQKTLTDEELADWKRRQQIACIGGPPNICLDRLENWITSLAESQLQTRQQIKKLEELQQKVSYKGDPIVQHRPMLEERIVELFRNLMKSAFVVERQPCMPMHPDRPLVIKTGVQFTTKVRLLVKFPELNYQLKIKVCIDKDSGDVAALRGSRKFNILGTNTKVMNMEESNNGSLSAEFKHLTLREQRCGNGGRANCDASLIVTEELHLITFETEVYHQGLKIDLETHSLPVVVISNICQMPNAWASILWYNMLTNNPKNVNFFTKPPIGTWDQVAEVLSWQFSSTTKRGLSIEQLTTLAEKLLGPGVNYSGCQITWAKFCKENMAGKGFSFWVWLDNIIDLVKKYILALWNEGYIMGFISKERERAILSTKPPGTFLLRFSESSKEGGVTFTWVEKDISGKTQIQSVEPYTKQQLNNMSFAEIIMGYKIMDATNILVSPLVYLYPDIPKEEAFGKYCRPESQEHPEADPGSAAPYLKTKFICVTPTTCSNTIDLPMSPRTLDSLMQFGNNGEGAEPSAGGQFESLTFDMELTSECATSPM
Chain of Paired box protein Pax-6 (Homo sapiens) (P26367 whole entry, looked up): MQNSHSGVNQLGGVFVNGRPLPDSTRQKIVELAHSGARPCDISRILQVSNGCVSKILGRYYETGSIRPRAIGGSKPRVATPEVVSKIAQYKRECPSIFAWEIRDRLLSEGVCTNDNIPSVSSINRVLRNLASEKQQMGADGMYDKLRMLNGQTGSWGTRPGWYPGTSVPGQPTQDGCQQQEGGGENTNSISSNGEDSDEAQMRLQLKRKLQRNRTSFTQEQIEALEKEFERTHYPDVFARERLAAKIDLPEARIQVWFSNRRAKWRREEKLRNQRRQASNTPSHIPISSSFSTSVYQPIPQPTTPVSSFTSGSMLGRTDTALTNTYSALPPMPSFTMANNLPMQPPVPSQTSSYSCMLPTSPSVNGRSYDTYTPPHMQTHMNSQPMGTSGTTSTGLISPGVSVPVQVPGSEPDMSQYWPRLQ
Chain of Transcription factor Sp1 (Homo sapiens) (P08047 whole entry, looked up): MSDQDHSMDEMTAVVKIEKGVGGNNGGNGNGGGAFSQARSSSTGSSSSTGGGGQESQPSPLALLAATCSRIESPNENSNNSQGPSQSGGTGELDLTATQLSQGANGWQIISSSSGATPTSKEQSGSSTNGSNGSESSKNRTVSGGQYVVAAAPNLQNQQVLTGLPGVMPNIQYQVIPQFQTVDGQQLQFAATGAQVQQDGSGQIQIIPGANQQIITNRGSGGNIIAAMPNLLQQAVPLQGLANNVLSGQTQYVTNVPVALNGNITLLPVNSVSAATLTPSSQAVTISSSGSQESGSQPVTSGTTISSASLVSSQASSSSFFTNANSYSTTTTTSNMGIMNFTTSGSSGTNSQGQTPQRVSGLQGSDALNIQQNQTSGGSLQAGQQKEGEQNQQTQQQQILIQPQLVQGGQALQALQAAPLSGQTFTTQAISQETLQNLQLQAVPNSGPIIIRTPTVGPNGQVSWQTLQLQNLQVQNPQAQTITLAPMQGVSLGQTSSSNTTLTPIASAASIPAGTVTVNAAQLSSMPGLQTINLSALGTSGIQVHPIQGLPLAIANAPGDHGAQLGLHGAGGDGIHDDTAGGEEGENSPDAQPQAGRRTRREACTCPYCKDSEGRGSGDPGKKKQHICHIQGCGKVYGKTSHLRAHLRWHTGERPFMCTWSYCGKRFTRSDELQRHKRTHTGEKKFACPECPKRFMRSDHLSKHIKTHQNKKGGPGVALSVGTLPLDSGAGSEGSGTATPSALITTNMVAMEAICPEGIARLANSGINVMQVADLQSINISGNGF
Chain of Nuclear receptor subfamily 1 group I member 3 (Homo sapiens) (Q14994 whole entry, looked up, the tested form may be a part): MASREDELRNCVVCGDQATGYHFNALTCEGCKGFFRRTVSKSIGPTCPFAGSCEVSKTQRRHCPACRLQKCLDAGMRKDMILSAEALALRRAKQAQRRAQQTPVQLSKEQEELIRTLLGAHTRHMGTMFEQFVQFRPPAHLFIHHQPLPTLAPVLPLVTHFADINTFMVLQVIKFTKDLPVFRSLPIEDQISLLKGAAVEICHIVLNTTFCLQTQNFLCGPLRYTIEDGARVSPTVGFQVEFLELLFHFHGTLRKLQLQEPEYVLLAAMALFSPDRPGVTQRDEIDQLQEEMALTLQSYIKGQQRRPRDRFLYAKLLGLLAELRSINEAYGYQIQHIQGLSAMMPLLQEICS
Chain of Steroid hormone receptor ERR1 (Homo sapiens) (P11474 whole entry, looked up, the tested form may be a part): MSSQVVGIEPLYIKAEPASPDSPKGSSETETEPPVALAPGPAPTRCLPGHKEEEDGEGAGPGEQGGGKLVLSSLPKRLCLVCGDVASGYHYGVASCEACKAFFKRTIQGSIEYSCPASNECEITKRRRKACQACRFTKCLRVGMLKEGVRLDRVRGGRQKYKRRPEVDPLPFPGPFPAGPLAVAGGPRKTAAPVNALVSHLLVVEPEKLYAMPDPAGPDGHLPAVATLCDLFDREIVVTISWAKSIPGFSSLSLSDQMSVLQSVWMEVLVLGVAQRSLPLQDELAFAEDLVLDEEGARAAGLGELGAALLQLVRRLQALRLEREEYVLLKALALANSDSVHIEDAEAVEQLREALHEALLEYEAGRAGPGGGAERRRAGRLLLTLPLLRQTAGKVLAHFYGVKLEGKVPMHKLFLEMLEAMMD

For the compound `CC(=O)N1CCN(c2ccc(OC[C@H]3CO[C@](Cn4ccnc4)(c4ccc(Cl)cc4Cl)O3)cc2)CC1`, the AC50 in [1] is 10 µM (active); in [2] it was 942 nM (active); in test [4], 1.58 µM (active); in test [6], 49.9 µM (active); in [7] it was 5.24 µM (active); in test [9], 4.84 µM (active). For the same compound, the AC50 in [10] is 5.19 µM (active); in test [13], 8.88 µM (active); in test [15], 18.3 µM (active). The compound was classed as inactive in test [3], in [5], in [8], in test [11], in test [12] and in test [14]. In addition, the compound was called inactive in test [16].

As for `CCCOC(=O)c1cc(O)c(O)c(O)c1`, the compound was called inactive in [1], in [2], in test [4], in test [5], in [6] and in test [7]. The result in [8], in test [9], in test [10], in test [11], in test [12] and in test [13] was inactive. Moreover, the compound was classed as inactive in test [15] and in [16]. The AC50 was 21 µM (active) in [3] and 14.5 µM (active) in test [14].

For `CC/C(=C(/CC)c1ccc(O)cc1)c1ccc(O)cc1`, the AC50 in test [1] is 14.9 µM (active) and 5.16 µM (active); in test [5] it was 11.1 µM (active); in [6] it was 18.2 µM (active); in [10], 11.1 µM (active) and 16.2 µM (active) and 5.89 µM (active); in [13], 8.27 µM (active) and 6.68 µM (active) and 8.92 µM (active); in test [15], 14.4 µM (active) [middle of 4 runs]. The outcome in test [1], in test [5], in test [6], in [7], in test [8] and in test [9] was inactive. The call in [10], in [11], in test [12], in [13], in [15] and in test [17] was inactive.

Regarding `CCCCCCCC[Si](OCC)(OCC)OCC`, the call in test [1], in test [3], in test [4], in test [5], in test [6] and in test [7] was inactive. Further, the compound was called inactive in test [8], in test [9], in [10], in test [11], in test [12] and in test [13]. The compound was classed as inactive in test [15] and in test [16]. Also, the AC50 in test [2] was 8.67 µM (active) [middle of 4 runs]; in test [3], 62.9 µM (active) and 70.5 µM (active); in test [5], 147 µM (active); in test [6], 159 µM (active); in test [7] it was 100 µM (active); in test [10], 68.9 µM (active) and 100 µM (active). Besides, the AC50 was 148 µM (active) in [11] and 169 µM (active) in test [13].

Regarding `CC(C)(O)c1ccc(CNC(=O)c2cccnc2Oc2ccc3nonc3c2)cc1`, the result in [1], in test [3], in test [4], in test [5], in [6] and in [8] was inactive. For the same compound, the compound was called inactive in test [9], in test [10], in test [11], in [12], in test [18] and in test [14]. The compound was called inactive in test [19] and in [15]. For the same compound, the AC50 in [2] is 7650 nM (active); in test [7] it was 50.9 µM (active); in test [13], 33.2 µM (active).

As to `CC[C@@H]1C[C@H](N(Cc2cc(C(F)(F)F)cc(C(F)(F)F)c2)C(C)=O)c2cc(C(F)(F)F)ccc2N1C(=O)OC(C)C`, the compound was called inactive in test [1], in [3], in test [4], in test [5], in test [6] and in test [7]. The compound was called inactive in [8], in [9], in test [10], in test [11], in test [12] and in test [18]. Further, the result in [15] and in [17] was inactive. Besides, the AC50 was 67.6 nM (active) in test [2], 0.119 µM (active) in [13] and 100 µM (active) in test [14].
